Results as given in PubChem BioAssay AID588453 (National Center for Advancing Translational Sciences (NCATS), 2011).
About 4,000 (1%) of roughly 390,000 compounds were called active. A call without a number means that no potency is given here. About 4% were inconclusive and are not listed. Calls come from the whole dose curve; as a rule, active = well fitted inhibition curve with a large enough effect; inconclusive = small, poorly fitted or top-dose-only effect; inactive = no such curve, though single readings can be large or run the other way. Only a selection was taken, and actives are over-represented in it overall.

molecular target: Thioredoxin reductase 1, cytoplasmic (Rattus norvegicus) (UniProt O89049); test: qHTS Assay for Inhibitors of Mammalian Selenoprotein Thioredoxin Reductase 1 (TrxR1): qHTS; conditions: recombinant rTrxR1, NADPH fluorescence consumption, selenite substrate; series mostly up to 114 µM; note: nearly all actives have a fitted effect of over 65% in size
From the text: The selenoprotein thioredoxin reductase (TrxR; EC 1.8.1.9) is a FAD containing homodimeric pyridine nucleotide-disulfide oxidoreductase with many cellular roles. Together with NADPH and its prime substrate thioredoxin (Trx), the enzyme forms the core of the Trx system. The mammalian Trx system exerts a wide spectrum of functions including redox regulation, antioxidant defense, regulation of transcription factors as well as support of cell growth and replication. Many of these functions involve the reduction of Trx, which may subsequently reduce a number of different substrates including ribonucleotide reductase, peroxiredoxins or NFkB. Mammalian TrxR itself also has a broad substrate specificity, reducing both protein and non-protein substrates, including low molecular weight compounds such as dehydroascorbate, lipoic acid, ubiquinone, and juglone. In addition, several drugs in clinical use for anticancer treatment are indeed known to target TrxR1.
This BioAssay is a validation of an NADPH fluorescence-based, dual-purpose qHTS rTrxR1 assay designed to find potential inhibitors and substrates of rTrxR1. For this particular BioAssay, actives are potential inhibitors. See related BioAssay for substrate data deposition.
NIH Molecular Libraries Probe Production Network [MLPCN]
NIH Chemical Genomics Center [NCGC]
Assay Provider: Elias Arner, Karolinska Institute
Assay protocol: 2 uL of reagents (buffer in column 4 as negative control and 90 nM rTrxR1 in columns 1-3 and 5-48) were dispensed into Greiner black solid-bottom 1,536-well assay plates, followed by 1 uL of NADPH (400 uM final concentration) to each well. The plates were centrifuged at 1000 rpm for 15 seconds and subsequently incubated for 5 min at room temperature (~22 deg C) to allow for rTrxR1 reduction. Compounds (23 nL) were then transferred via Kalypsys pin tool equipped with 1536-pin array (10 nL slotted pins, V&P Scientific, San Diego, CA). In addition, a duplicate 2-fold serial dilution of the control compounds auranofin, a known gold-based TrxR1 inhibitor, and juglone (5-hydroxy-1,4-naphthoquinone), a natural TrxR1 substrate, were pin-transferred to columns 2 and 3, respectively. After incubation for 15 min at room temperature (~22 deg C), 1 uL of selenite (400 uM final concentration) were dispensed to each well. The plate was immediately transferred to a ViewLux high-throughput CCD imager (PerkinElmer), wherein kinetic measurements of NADPH fluorescence (Ex 340 nm, Em 450 nm) were acquired (8 minute kinetic read, see Table 1). Read 1 was utilized to assess the capacity of a compound to serve as an rTrxR1 substrate, i.e. a decrease in NADPH fluorescence compared to the no-compound background is an indication of a substrate behavior for that particular compound. For inhibitory activity of a compound, delta values, computed as the difference in fluorescence intensity between the first and last reads of an 8-minute time kinetic window, were used. All reagents were diluted in an assay buffer consisting of 50 mM Tris-HCl, pH 7.5, 2 mM EDTA, and 0.01% Tween-20.
Throughout the screen, reagent bottle and all liquid lines were made light-tight to minimize reagent degradation. All screening operations were performed on a fully integrated robotic system (Kalypsys, San Diego, CA) containing one RX-130 and two RX-90 anthropomorphic robotic arms (Staubli, Duncan, SC). Library plates were screened starting from the lowest and proceeding to the highest concentration, and a 'double-pinning' step of the highest concentration was required to access higher concentrations of compounds. Vehicle-only plates, with DMSO being pin-transferred to the columns 5-48, were inserted uniformly at the beginning and the end of each library in order to monitor and record any shifts in the background, which can be affected by reagent dispensers or loss in enzyme activity over time. […]
Potency is the fitted concentration of half-maximal effect.

Thioredoxin reductase 1, cytoplasmic (Rattus norvegicus), sequence (O89049 whole entry, looked up): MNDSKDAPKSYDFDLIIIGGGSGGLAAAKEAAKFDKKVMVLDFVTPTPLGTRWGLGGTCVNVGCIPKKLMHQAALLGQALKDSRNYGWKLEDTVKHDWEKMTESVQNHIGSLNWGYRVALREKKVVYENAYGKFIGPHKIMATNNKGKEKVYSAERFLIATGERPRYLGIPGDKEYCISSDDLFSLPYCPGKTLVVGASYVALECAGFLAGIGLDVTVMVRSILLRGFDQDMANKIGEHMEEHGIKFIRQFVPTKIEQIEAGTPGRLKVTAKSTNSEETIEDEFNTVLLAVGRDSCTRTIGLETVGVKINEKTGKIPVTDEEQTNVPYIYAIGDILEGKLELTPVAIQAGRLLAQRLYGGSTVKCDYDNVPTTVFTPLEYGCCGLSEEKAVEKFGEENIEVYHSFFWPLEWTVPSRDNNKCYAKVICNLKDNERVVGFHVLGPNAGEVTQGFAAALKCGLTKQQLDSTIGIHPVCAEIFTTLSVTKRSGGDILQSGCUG

Compound	Potency
CN(CCC#N)c1ccc(C=O)cc1	inactive
CC1CCCCN1Cc1c(O)ccc2c(=O)c(-c3cccc(Cl)c3)c(C(F)(F)F)oc12 (stereo not drawn)	inactive
CCc1ccc(NC(=O)C2CCCN2S(=O)(=O)c2ccc3nc(-c4ccccc4)[nH]c3c2)cc1 (stereo not drawn)	inactive
Cc1ccccc1-c1nc(CS(=O)(=O)CC(=O)NC(C)c2ccccc2)c(C)o1 (stereo not drawn)	inactive
CSc1nc(-c2ccc(F)cc2)nc2c1Cc1c(CO)cnc(C)c1O2	inactive
Cc1nn2c3cc(N4CCOCC4)ccc3nc2c2ccccc12	inactive
COc1ccc(NC(=O)CSc2nc3ncccc3[nH]2)c(OC)c1	inactive
Oc1c(C(c2ccc(F)cc2)N2CCN(Cc3ccccc3)CC2)sc2nc(-c3ccco3)nn12 (stereo not drawn)	inactive
CN(Cc1ccccc1)c1ccc(/C=C/c2ccnc3ccccc23)cc1	inactive
COc1ccccc1-n1c(=S)[nH]c2c(sc(=S)n2-c2ccc(C)cc2C)c1=O	inactive
O=C1C=CC(=O)N1c1ccc(N2CCCCC2)cc1	0.708 µM (active)
COc1ccc(C(F)(F)F)cc1NC(=O)c1sc2nc(-c3cccs3)ccc2c1N	inactive
CCOC(=O)N1CCc2c(sc3c2c(=O)n(-c2ccc(CC)cc2)c(=O)n3C)C1	inactive
O=C(NC(Cc1ccccc1)C(=O)O)/C(=C\c1ccccc1)NC(=O)c1ccco1 (stereo not drawn)	inactive
O=c1[nH]c2ccccc2n2c(-c3ccccc3)nnc12	0.708 µM (active)
COc1ccc(C(C)=O)cc1COC(=O)Cn1cnc2ccccc2c1=O	17.8 µM (active)
Cc1ccc(OCC(=O)Nc2cccc3c2CCCC3)cc1C	inactive
CCC(C)N(c1ccc(/C=C/c2ccnc3ccccc23)cc1)C(C)CC (stereo not drawn)	inactive
Cc1cc(-c2n[nH]c(=S)n2-c2ccc(C)c(C)c2)no1	inactive
Clc1ccccc1CSc1nnc(-c2ccco2)c(-c2ccco2)n1	5.01 µM (active)
CN(N=O)c1ccc(C=C2c3ccccc3-c3ccccc32)cc1	inactive
CC1CCN(S(=O)(=O)c2ccc3c(c2)N(CC(=O)NCCc2ccccc2)C(=O)CO3)CC1	inactive
CN(C)c1nc(N)nc(CSc2ccccn2)n1	inactive
CC(C)(C)c1ccc(C(=O)C[N+]2(C)CCCc3ccccc32)cc1 (stereo not drawn)	inactive
Cc1c(Cl)cccc1NC(=O)C1CCCN(c2ncnc3onc(C)c23)C1 (stereo not drawn)	inactive

Compound	Potency
C=C1CCN(C(CC(C)C)C(=O)N2CCOCC2)S(=O)(=O)c2ccccc21 (stereo not drawn)	inactive
O=C(c1noc2c1CCCC2)N1CCc2ccccc2C1	inactive
Cn1c(=O)oc2cc(S(=O)(=O)CCC(=O)NCCc3ccc(Cl)cc3)ccc21	inactive
Cn1c(=O)c([N+](=O)[O-])c(Oc2ccccc2)c2ccccc21	2.24 µM (active)
CCOc1ccc(C(NC(=O)c2cc(OC)c(OC)c(OC)c2)c2cc(Cl)c3cccnc3c2O)cc1 (stereo not drawn)	inactive
CN1CCN(c2oc(-c3ccc(COc4ccc(Cl)cc4)o3)nc2C#N)CC1	inactive
CN(C)c1cc2c(Nc3ccc4c(cnn4Cc4ccccc4)c3)ncnc2cn1	inactive
Cc1ccc(NC(=O)c2cc(-c3ccc(C)o3)nc3ccccc23)nc1	14.1 µM (active)
CC1=C/C(=N\OS(=O)(=O)c2ccccc2)C=CC1=O	1.78 µM (active)
COc1ccccc1CN1CCNC(=O)C1CC(=O)N(C)CC1CCOCC1 (stereo not drawn)	inactive
CCN1CCC(N(Cc2ccc(F)cc2)C(=O)Nc2cc(C)ccc2C)CC1	inactive
COc1cc2nc(N3CCCN(C)CC3)nc(NC(C)C)c2cc1OC	inactive
CCc1ccc2oc(-c3ccc(C)c(NC(=O)/C=C/c4ccco4)c3)nc2c1	inactive
Cc1cccc(-n2ccnc2SCC(=O)Nc2cccc3ccccc23)c1C	inactive
COc1ccc2c(c1)CCc1c(C(=O)Nc3cc(C)ccc3O)noc1-2	inactive
CN(C)c1ccc(/C=C/c2sc3ccccc3[n+]2CCCCBr)cc1	inactive
Nc1ccccc1SC(C[N+](=O)[O-])c1ccccc1 (stereo not drawn)	7.94 µM (active)
CC(C)S(=O)(=O)c1oc(-c2ccc(F)cc2)nc1S(=O)(=O)c1ccc(F)cc1	1 µM (active)
CCOc1ccccc1NC(=O)CCn1cnnn1	inactive
O=C(OCc1ccccc1F)c1ccc2c(c1)OCCO2	inactive
CCc1ccc(S(=O)(=O)Nc2ccc(C)c(NS(C)(=O)=O)c2)cc1	inactive
O=c1cc(-c2ccccc2)n2c(SCc3ccccc3)nnc2[nH]1	inactive
CC(C)Cn1c(=O)c2ccccc2n2c(-c3cccc(Cl)c3)nnc12	inactive
O=C1c2ccccc2C(=O)N1c1ccc(S(=O)(=O)N2CCOCC2)c2ccccc12	inactive
COc1ccc(C(=O)COC(=O)CNC(=O)c2cccs2)cc1Br	inactive

Compound	Potency
CCOC(=O)c1cnc2nc(SCc3ccccc3Cl)[nH]n2c1=O	inactive
OC[C@H]1O[C@@H](n2cnc3c(NC4CCCC4)ncnc32)[C@H](O)[C@H]1O	inactive
COc1ccc(CC(=O)NCc2nnc(SCC(=O)Nc3nccs3)n2C)cc1	inactive
Cc1ccc2nc(NC(=O)c3nc(SCc4ccccc4F)ncc3Cl)sc2c1	inactive
Cc1ccc(C(=O)COC(=O)C(Cc2c[nH]c3ccccc23)NC(=O)c2ccc(Br)cc2)cc1 (stereo not drawn)	inactive
COc1ccc(CNC(=O)Cn2nnc(-c3ccc(S(C)(=O)=O)cc3)n2)cc1	inactive
COc1ccc(-c2nc(CS(=O)CC(=O)NCc3ccccn3)c(C)o2)cc1 (stereo not drawn)	7.08 µM (active)
CN1C(=O)c2ccccc2Sc2ccc(NC(=O)Cc3ccc(Cl)cc3)cc21	inactive
O=C1Oc2ccccc2C(=O)/C1=C/c1ccccc1O	11.2 µM (active)
COc1ccc2c(c1)CCc1c(C(=O)N3CCCC3)noc1-2	35.5 µM (active)
C=COC(=O)N1CCN(/[N+]([O-])=N/Oc2ccc([N+](=O)[O-])cc2[N+](=O)[O-])CC1	10 µM (active)
Cc1ccccc1OCCC(=O)OCC(=O)NC(C)c1ccccc1 (stereo not drawn)	inactive
CCOC(=O)Nc1ccc2c(c1)N(C(=O)CN1CCN3CCCC3C1)c1ccccc1CC2 (stereo not drawn)	inactive
CCOc1ccc(NCCC(=O)c2ccc3c(c2)OCO3)cc1	2.24 µM (active)
O=C(NCc1ccccc1)C(=O)NCC(c1ccco1)S(=O)(=O)c1ccc(Cl)cc1 (stereo not drawn)	inactive
COc1ccccc1/C=C/c1nc(C#N)c(NC(C)c2ccccc2)o1 (stereo not drawn)	inactive
O=C(CSc1oc(-c2ccc(F)cc2)nc1S(=O)(=O)c1ccc(Br)cc1)NC1CCCCC1	inactive
Cc1cc(N2CCN(c3cccc(C(F)(F)F)c3)CC2)n2nc(-c3ccccc3)nc2n1	inactive
Cc1ccccc1CN1CCN(CC(=O)NCc2ccccn2)C1=O	inactive
O=C(Nc1cccc(-c2nc3ccccc3o2)c1)c1cccc(Br)c1	inactive
Cc1ccc(Cn2c(C)nc3c(c2=O)c2nc4ccccc4nc2n3Cc2ccco2)cc1	10 µM (active)
COc1ccc(OC)c(NC(=O)Cn2c(=O)n(Cc3ccccc3)c(=O)c3ccccc32)c1	inactive
O=C1CCC[C@@H]2C[C@@]3(C[C@@H]4CCN1[C@H]24)Nc1ccccc1NC3=NCc1ccccc1	inactive
OC(CBr)CN1CCCCC1 (stereo not drawn)	inactive
CC1CCN(C(=O)c2ccc(S(=O)(=O)Cc3cc(F)ccc3F)c([N+](=O)[O-])c2)CC1	10 µM (active)

Compound	Potency
O=C(c1ccc(Oc2ccc(Cl)cc2)c([N+](=O)[O-])c1)N1CCCC1	inactive
O=C1/C(=C\c2ccc(O)cc2)CCC1CNc1ccc(Cl)cc1 (stereo not drawn)	22.4 µM (active)
Cc1ccc(-c2nn(-c3cccc(F)c3)cc2CNCCc2ccncc2)o1	inactive
Cc1ccc(NC(=O)C(=O)NCC(c2cccnc2)N2CCOCC2)cc1 (stereo not drawn)	inactive
OC[C@H]1O[C@@H](n2cnc3c(N[C@H]4CC5CCC4C5)ncnc32)[C@H](O)[C@@H]1O (stereo partly drawn)	inactive
CC(=O)OCC(NC(=O)C(Cc1ccccc1)NC(=O)OC(C)(C)C)C1OC(n2ccc(=O)[nH]c2=O)C(OC(C)=O)C1OC(C)=O (stereo not drawn)	inactive
COc1ccc(-c2onc(C)c2C)cc1S(=O)(=O)NCCc1ccccc1	inactive
CCn1cc(CN2CCC(n3nccc3NC(=O)CCCc3ccccc3)CC2)c(C)n1	inactive
Cc1ccc(-c2nc(=N)sn2Cc2ccccc2)cc1	inactive
O=C(COc1ccccc1C(=O)Nc1ccccc1)Nc1cccc(F)c1	inactive
CC(C)c1ccc(NC(=O)CN(C)S(=O)(=O)c2ccc3c(c2)c(=O)n(C)c(=O)n3C)cc1	inactive
COc1ccc(S(=O)(=O)N/N=C\c2ccc(OC)c(COc3ccc(C)cc3[N+](=O)[O-])c2)cc1	inactive
CCOC(=O)N1CCc2c(sc(NCc3cccc(F)c3)c2C(=O)Nc2ccccc2OCC)C1	inactive
O=C(Cn1c(-c2cccs2)cc2ccccc21)NCCc1ccc(Cl)cc1	inactive
CCn1c(CNc2ccc(OC)cc2)nnc1SCC(=O)c1ccc(OC)cc1	inactive
Cc1cc2[nH]ncc2cc1NC(=S)NC(=O)c1ccccc1	7.08 µM (active)
COc1ccccc1N1CCN(C(=O)C2CCN(S(=O)(=O)c3c(C)noc3/C=C/c3ccc(C)cc3)CC2)CC1	inactive
NC(=O)C[C@@H]1NC(=O)CNC(=O)c2cc([N+](=O)[O-])cc(I)c2NCCC(C(N)=O)NC1=O (stereo partly drawn)	inactive
CC(C)(C)OC(=O)N1CCC(c2c(C(=O)NCCc3ccsc3)cnn2-c2ccc(F)cc2F)CC1	inactive
Cc1cc(F)ccc1NS(=O)(=O)c1ccc(-n2cccn2)cc1	inactive
O=[N+]([O-])c1cc(-c2nc(-c3ccccc3)no2)ccc1NCc1ccco1	inactive
CCOc1n[nH]c(-c2ccccc2)n1	inactive
O=C(COC(=O)c1ccccc1OCCOc1ccccc1)Nc1cccc(Br)c1	inactive
